Assay outcomes: PubChem, National Center for Advancing Translational Sciences (NCATS)
An excerpt weighted towards active compounds, which were near 9.5% of everything screened.
ALDH1A1 inh: inhibitors of human aldehyde dehydrogenase 1A1; Potency, µM (titrated, usually from 75.3 µM), for inactives: at the highest dose activity, negative = inhibition, usual class: inhibitors; 7.3% of 220,000 active; Purified ALDH1A1, NADH fluorescence, propionaldehyde substrate; active = well fitted inhibition curve with a large enough effect, not every such curve was filed as active; inconclusive = small, poorly fitted or top-dose-only effect, or another doubt; inactive = no such curve, though single readings can be large or run the other way;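 also: plate controls were no enzyme wells and a reference inhibitor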
Tau fluor counter: counter-screen for tau fibril formation inhibitors. Potency, µM (titrated, usually from 57.7 µM), without a hit: top-dose activity change, negative = decrease. 0.93% of 280,000 active. tau K18 P301L Alexa594 fluorescence, heparin fibrillization; also: nearly all actives have a fitted effect of over 55% in size
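Human K18 P301L tau (15 uM unlabeled plus 0.24 uM Alexa 594-labeled, final) in 100 mM sodium acetate pH 7 was mixed with compound and 20 uM heparin and incubated 6 hr at 37 C.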
Tau fibril FP: blocks human tau fibril formation measured by polarization; P10636; K18 P301L tau heparin fibrillization, Alexa594 FP, 6 h; Potency, µM (series often up to 57.7 µM), inactives show top-dose activity, negative = inhibition, usual class: inhibitors; 0.39% of 280,000 active; AID 1468; also: nearly all actives have a fitted effect of over 55% in size
Target sequence (P10636 561-689 P618L limits assumed): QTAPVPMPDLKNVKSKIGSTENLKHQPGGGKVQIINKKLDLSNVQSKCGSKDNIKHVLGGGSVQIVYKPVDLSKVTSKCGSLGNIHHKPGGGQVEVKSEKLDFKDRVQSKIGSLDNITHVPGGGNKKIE
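Human tau K18 […] P301L fragment, 15 uM unlabeled plus 0.24 uM Alexa 594-labeled tau (final), with compound and 20 uM heparin in 100 mM sodium acetate pH 7; 6 hr at 37 C, then Alexa 594 FP read.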
HPGD block: HPGD (human) dehydrogenase inhibition; P15428; purified HPGD, NADH fluorescence kinetic, PGE2 substrate; Potency, µM, inactives show top-dose activity change, negative = inhibition, most hits filed as inhibitors; 4.3% of 150,000 active; AID 894; active = well fitted inhibition curve with a large enough effect, not every such curve was filed as active; inconclusive = small, poorly fitted or top-dose-only effect, or another doubt; inactive = no such curve, though single readings can be large or run the other way
Target sequence (P15428 whole entry, looked up): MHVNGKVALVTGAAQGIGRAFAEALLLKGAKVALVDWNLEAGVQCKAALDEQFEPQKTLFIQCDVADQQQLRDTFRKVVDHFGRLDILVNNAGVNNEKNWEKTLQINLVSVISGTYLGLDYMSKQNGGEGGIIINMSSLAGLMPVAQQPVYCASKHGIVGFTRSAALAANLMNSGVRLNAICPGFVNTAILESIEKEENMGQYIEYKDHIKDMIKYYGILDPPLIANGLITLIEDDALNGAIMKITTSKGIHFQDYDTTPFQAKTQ
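NADH formation kinetics: reaction with 30 uM PGE2 and 1 mM NAD+ (final), 20 nM enzyme, Tris-HCl pH 8 with Tween 20, after 15 min compound preincubation at room temperature. Fluorescence change, last versus first of five reads.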
NPSR antag: antagonists of human neuropeptide S receptor cAMP signaling | Q6W5P4 | CHO-NPSR cells, cAMP TR-FRET, antagonist mode | Potency, µM (series often up to 38.3 µM), for inactives: top-dose activity change, negative = inhibition, most hits filed as inhibitors | 1% of 220,000 active | AID 1461; also: nearly all actives have a fitted effect of over 50% in size
Tau fibril ThT: tau fibrillization inhibition (ThT binding) | P10636 | recombinant tau K18 P301L (four-repeat tau fragment), heparin-induced fibrillization, ThT fluorescence | AID 1460 | 2.1% of 270,000 active | Potency, µM (titrated, usually from 57.4 µM), inactives show at the top dose activity, negative = inhibition, usual class: inhibitors; also: nearly all actives have a fitted effect of over 55% in size
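Recombinant human tau K18 fragment […] carrying P301L, 15 uM unlabeled plus 0.24 uM Alexa 594-labeled, was fibrillized with 20 uM heparin in 100 mM sodium acetate pH 7 for 6 hr at 37 C; 30 uM ThT fluorescence read after 1 hr.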
Active calls of the source: *; ? = inconclusive; nt = no result shown; [ ] = another dose, or the depositor's remark. Unless noted, calls follow the shape of the dose curve; as a rule, active = well fitted curve in the direction sought with a large enough effect; inconclusive = small, poorly fitted or top-dose-only effect, or another doubt; inactive = no such curve, though single readings can be large; an effect the other way counts as inactive or inconclusive. Unless noted, % is scaled to controls: 0 for no effect and ±100 for the full control effect; potency is read from the fitted curve at half-maximal effect.

SMILES | ALDH1A1 inh | Tau fluor counter | Tau fibril FP | HPGD block | NPSR antag | Tau fibril ThT
COc1cccc(OC)c1C(=O)NC(=S)Nc1ccc2oc(=O)ccc2c1 | ? | -2% | -5% | -8% | 6% | -3%
COC(=O)C1=C(C)NC2=C(C(=O)C(C(=O)OC)C(c3ccc(OC)cc3)C2)C1c1ccccn1 (stereo not drawn) | ? | 0% | 9% | ? | -14%[46.1 µM] | -1%
COCCCN1C(=O)c2ccc(C(=O)Nc3ccc(OC)cc3)cc2C1=O | ? | -4% | 2% | -5% | -4%[46.1 µM] | -23%
COc1ccc(Cl)cc1NC(=O)CN1c2ccccc2S(=O)(=O)c2ccccc21 | nt | ? | -16% | nt | nt | 2%
O=C(NC1CC1)C1=C[C@@H](c2ccc(Br)cc2)C[C@@H](OCc2ccc(CO)cc2)O1 | nt | -2% | 3% | nt | -19% | -7%
O=C(Cn1ncc(Cl)c(Cl)c1=O)NCC1CCCCC1 | 22µM* | -10% | ? | -8% | -48% | ?
CC1(C)CC(=O)c2sc(NC(=O)C3CC3)nc2C1 | 11µM* | -5% | 0% | -26% | 12%[46.1 µM] | -5%
COc1cccc(CNC(=O)Cn2c(SCC(=O)Nc3ccc(C)c(C)c3)nc3ccccc32)c1 | nt | -18% | -4% | nt | nt | 13%
O=[N+]([O-])c1ccc(N/N=C/c2cn(Cc3ccc(F)cc3)c3ccccc23)nc1 | 18µM* | 2% | 10% | -21% | -25%[46.1 µM] | 7%
CC1CC(=O)C2=C(C1)OC(N)=C(C#N)C2c1coc2ccccc2c1=O (stereo not drawn) | 18µM* | -12% | -5% | -7% | -5%[46.1 µM] | ?
Cc1cccc2cc(C#N)c(SCC(=O)NCc3cccs3)nc12 | 6% | 4% | 3% | -10% | 7.9µM* | 4%
CCN(C(=O)c1cn(CC(C)C)c(=O)c2cc(OC)c(OC)cc12)c1cc(OC)ccc1OC | nt | 0% | 9% | nt | nt | -3%
CCN(CC)S(=O)(=O)c1ccc(N2CCCC2)c(NS(=O)(=O)c2ccc([N+](=O)[O-])cc2)c1 | 2µM* | ? | ? | nt | -9%[46.1 µM] | -12%
CC(Sc1nnc2c(n1)C1(C)CCC2C1(C)C)C(=O)Nc1ccccc1 (stereo not drawn) | -12% | 0% | -5% | -12% | -17%[46.1 µM] | 0%
O=C(O)c1cccc(SSc2cccc(C(=O)O)c2)c1 | -11%[13.5 µM] | nt | nt | 4.5µM* | nt | nt
CCCCNC(=S)N1CCN(Cc2ccc3c(c2)OCO3)CC1 | ? | -4% | 8% | nt | 8% | 3%
Cc1ccc2c(c1)sc[n+]2Cc1ccccc1 | ? | -13% | ? | 20µM* | -13%[46.1 µM] | ?
O=C(O)C1CCN(C(=O)CSc2nc3ccccc3s2)CC1 | -16% | -7% | -12% | nt | 7% | -12%
O=C(CSc1nc2ccccc2c(=O)n1-c1ccccc1)NCc1ccco1 | 4.5µM* | -5% | -5% | -25% | -15%[46.1 µM] | -3%
Cc1cc(C)c(NC(=O)Cn2nnc(-c3nc(-c4ccncc4)no3)c2N)c(C)c1 | nt | 5% | 0% | nt | nt | 4%
CCOC(=O)COn1c(=O)c(-c2ccc(OC)c(OC)c2)[n+]([O-])c2ccccc21 | 35µM* | -5% | 10% | -25% | 6%[46.1 µM] | ?
CCOc1ccc(NC(=O)c2cccnc2C(=O)O)cc1 | 22µM* | -2% | -4% | -6% | -5%[46.1 µM] | -18%
Cn1c(=O)c2c(-c3ccccc3Br)n(C(C)(C)C)cc2n(C)c1=O | nt | -7% | 2% | nt | nt | -12%
c1cncc(-c2csc(NCc3ccco3)n2)c1 | ? | -14% | 0% | 14µM* | -8%[46.1 µM] | -23%
CC(/C=C/C=C(C)/C=C/C(=O)O)=C\C=C\C=C(C)\C=C\C=C(C)\C=C\C(=O)O | 32µM* | nt | nt | -21% | nt | nt
SMILES | ALDH1A1 inh | Tau fluor counter | Tau fibril FP | HPGD block | NPSR antag | Tau fibril ThT
Cc1[nH]c2ccc(-c3nnc(SCC(=O)NCc4ccco4)n3Cc3ccccc3)cc2c1C | 32µM* | ? | 8% | 16µM* | ? | ?
COCCN(Cc1ccccc1)C(=S)Nc1ccc(Cl)cc1 | 0% | -25% | -2% | nt | -47% | -9%
CC1(C(=O)N2CC3(CC(c4cccc([N+](=O)[O-])c4)=NO3)C[C@H]2C(=O)NCC(N)=O)CC1 (stereo partly drawn) | 5% | 1% | 2% | -6% | 3%[46.1 µM] | 2%
COc1cc(Nc2nc(SCC(=O)c3ccc(Cl)c(Cl)c3)nc3ccccc23)cc(OC)c1 | nt | ? | 14µM* | nt | nt | 2%
COc1ccc2c(Cl)c(C(=O)NN)sc2c1 | 1.1µM* | -8% | 9% | -29% | -10%[46.1 µM] | ?
COCCn1c(SCC(=O)N(C)C2CCS(=O)(=O)C2)nc2ccccc2c1=O (stereo not drawn) | 9% | 3% | 1% | nt | 4% | 2%
COc1ccc(CCNC(=O)c2cc3sccc3n2Cc2ccc(Cl)cc2)cc1OC | nt | ? | -5% | nt | nt | -16%
Cc1sc(NC(=O)Nc2ccccc2)c(C(N)=O)c1C | 13µM* | ? | 6% | nt | 22% | ?
O=C(c1cc(F)c(F)cc1Cl)N1CCCCC1 | -1% | -2% | 0% | 5.6µM* | -2%[46.1 µM] | 1%
Fc1cccc(CSc2nc(NCCc3ccccc3)c3ccccc3n2)c1 | nt | -27% | 2% | nt | nt | ?
CC1=Nn2c(nnc2C2CCCCC2)SC1 | ? | -7% | -3% | 28µM* | 3%[46.1 µM] | -6%
Cc1ccccc1OCC(=O)N/N=C/c1cn(Cc2ccccc2)c2ccccc12 | ? | -19% | 16% | ? | -20% | -5%
CC(=O)NNC(=O)c1sc(=S)n2c1[nH]c(=O)c1sccc12 | 3.5µM* | -17% | 9% | nt | -15% | ?
COc1ccc(N=C2SC(CC(=O)Nc3ccccc3OC)C(=O)N2Cc2ccco2)cc1 (stereo not drawn) | 9% | 13% | 3% | ? | -6% | 8%
Nc1cc(OC(=O)c2ccco2)nn1S(=O)(=O)c1ccc(F)cc1 | 14µM* | -23% | ? | nt | 15%[46.1 µM] | ?
Cc1ccc(-n2nnnc2SCCNS(=O)(=O)c2ccccc2)cc1C | 5µM* | ? | 1% | -6% | -9%[46.1 µM] | -22%
